SMILES strings stand for the structures. Screen size: about 310,000 compounds; about 3,800 (1.2%) were called active.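 How the source made its calls: active means ratio B-score over 3 SD below the library mean, with starting fluorescence within 5 SD of its mean; inactive means the rest, inconclusive results apart.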 This excerpt belongs to a sample that is enriched for actives.

Chain of Potassium channel subfamily K member 9 (Homo sapiens) (Q9NPC2 whole entry, looked up): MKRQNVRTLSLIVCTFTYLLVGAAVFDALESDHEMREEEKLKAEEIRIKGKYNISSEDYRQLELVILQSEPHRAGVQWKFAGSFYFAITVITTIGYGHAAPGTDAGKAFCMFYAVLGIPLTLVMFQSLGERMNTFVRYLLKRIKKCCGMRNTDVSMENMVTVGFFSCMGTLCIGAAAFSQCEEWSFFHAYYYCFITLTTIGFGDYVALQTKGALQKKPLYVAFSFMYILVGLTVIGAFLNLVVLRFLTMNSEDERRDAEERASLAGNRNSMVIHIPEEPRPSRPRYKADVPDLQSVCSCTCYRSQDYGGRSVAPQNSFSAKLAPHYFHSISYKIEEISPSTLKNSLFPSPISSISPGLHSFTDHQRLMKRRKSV

This test has as its target Potassium channel subfamily K member 9 (Homo sapiens) (UniProt Q9NPC2). In words: KCNK9 potassium channel inhibitors, primary screen, HEK293 cells, thallium flux (AID 488922).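 On B-score: negative B-score means less thallium flux so channel inhibition.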 Conditions: HEK293 KCNK9, FluxOR thallium flux fluorescence, at 10 µM; active compounds read low.
Regarding `O=C(CN1C(=O)/C(=C/c2ccccc2F)Sc2ccccc21)NCc1cccnc1`, the B-score entry is “inactive”.
With `O=C(Nc1ccccc1N1CCN(c2ccccc2)CC1)c1cccc(F)c1` the entry was “inactive”; with `O=C(N/N=C/c1c[nH]c2ccccc12)c1cc2ccccc2o1`, “inactive”.
For `CCC(c1nnnn1Cc1ccco1)N(CCc1ccccc1)Cc1cc2ccc(OC)cc2[nH]c1=O` (stereo not given), the B-score result was “inactive”.
Regarding `O=C(CN1CCCCCC1)NCCN1C(=O)S/C(=C\c2ccccc2Cl)C1=O`, the B-score entry is “inactive”.
To `OC(COCCC12CC3CC(CC(C3)C1)C2)CN1CCCCC1` (stereo not given) belongs “inactive”.
To `Cc1ccc(Cl)cc1NC(=S)N(CCN(C)C)Cc1cccs1` belongs “inactive”; to `CCC(C)(C)n1nnnc1C(c1ccccc1OC)N1CCSCC1` (stereo not given), -7.08 (active); to `COc1cccc(N2CC(NC(=O)c3ccc4ccccc4c3)CC2=O)c1` (stereo not given), “inactive”.
With `CCc1ccc(C(CNc2nc(C(F)(F)F)nc3ccccc23)N(C)C)cc1` (stereo not given) the entry was “inactive”; with `CC(=O)N[C@@H](C)C(=O)N1CCC(n2nccc2NC(=O)CCCc2ccccc2)CC1`, “inactive”; with `Cc1ccc(CSCC(=O)N(C)CC(=O)Nc2ccc(C)cc2)cc1`, “inactive”.
`Cc1cc(C)c(SCCc2ccncc2)c(C)c1`: the B-score result was “inactive”.
With `CC(Sc1nnnn1C)C(=O)NC(=O)NC1CCCCC1` (stereo not given) the entry was “inactive”.
With `COC(=O)c1ccccc1Sc1c(/C=N/OCc2ccc(Cl)cc2)c(C(F)(F)F)nn1C` the entry was “inactive”.
With `O=C(Nc1nonc1-c1ccc(Cl)cc1)c1ccco1` the entry was “inactive”; with `N#CCOc1ccc(C2=NO[C@@H]3[C@@H]4C[C@@H]([C@H]5C(=O)N(c6ccc7c(c6)OCO7)C(=O)[C@@H]45)[C@H]23)cc1`, “inactive”; with `O=C(CN1C(=O)S/C(=C\c2ccccc2Cl)C1=O)NC1C=CS(=O)(=O)C1` (stereo not given), “inactive”.
`OCC[C@H]1C[C@H](O)[C@@H](O)[C@]2(CCCCO2)O1`: the B-score result is “inactive”.
With `O=C(COC(=O)c1ccccc1NC(=O)c1ccco1)Nc1ccc2c(c1)OC(F)(F)O2` the figure was -8.01 (active); with `CN(C(=O)CCN1C(=O)/C(=C/c2ccccc2F)SC1=S)C1CCS(=O)(=O)C1` (stereo not given), “inactive”.
To `CCCCn1c(N)c(N(CC(C)C)C(=O)c2ccc(Br)o2)c(=O)[nH]c1=O` belongs “inactive”; to `Cc1sc2nc(CSCC(=O)NC3CCCCC3)[nH]c(=O)c2c1C`, “inactive”; to `O=C(Nc1ccc2c(c1)OCCO2)c1ccoc1`, “inactive”.
To `COc1ccc(C2CC(c3cccs3)=NN2c2nc(C)c(C(C)=O)s2)cc1OC` (stereo not given) belongs “inactive”; to `O=C(COC(=O)C1CC2C=CC1C2)Nc1ccccc1` (stereo not given), “inactive”; to `CN(C)Cc1ccccc1C1(O)c2ccccc2CSc2ccccc21` (stereo not given), -6.84 (active).
`CC(Sc1nc(-c2ccccc2)cc(C(F)(F)F)n1)C(=O)Nc1ccc2c(c1)OCO2` (stereo not given): the B-score entry was “inactive”.
Turning to `COc1cc(NC(=O)c2ccccc2)c(OC)cc1NC(=O)Cc1ccccc1`, the B-score entry is “inactive”.
To `COc1ccc(C(C)C)cc1S(=O)(=O)Nc1ncn[nH]1` belongs “inactive”.
With `O=C(OCCN1CCOCC1)C1(c2ccccc2)CCCCC1` the entry was “inactive”; with `COn1c(-c2ccc(Cl)cc2Cl)nc2ncccc21`, “inactive”.
To `COC(=O)C1=C(Nc2ccc(OC)cc2)C=C(C)C(C(=O)OC)C1c1ccc(C)cc1` (stereo not given) belongs “inactive”.
As for `CCOC(=O)C(C)Sc1nc2ccccc2c(=O)n1CC1CCCCC1` (stereo not given), the B-score is -11.7 (active).
As for `Cc1cc(Oc2ccc(Cl)cc2)nc(SCC(=O)c2ccccc2)n1`, the B-score is -11.2 (active).
Turning to `Cc1cccc(C(=O)Nc2ccccc2N2CCN(c3ccc(F)cc3)CC2)c1`, the B-score is -9.31 (active).
With `CC(C)(C)NC(=O)COC(=O)c1cc(Br)ccc1Cl` the entry was “inactive”.
To `CCN(CC)CC1(O)CCN(C(=O)c2ccc(Cl)c(Cl)c2)CC1` belongs “inactive”.
With `CCOC(=O)N1CCC(NC(=O)CN2C(=O)COc3ccc(C(C)(C)C)cc32)CC1` the entry was “inactive”; with `CN(C)c1ccc(/C=N\S(=O)(=O)c2ccccc2)cc1`, “inactive”.
Consider `CSc1cccc(NC(=S)N(Cc2ccccc2)Cc2ccccn2)c1`, for which the B-score entry is “inactive”.
Regarding `CCSc1nnc(-c2cc3c(s2)-c2ccccc2CC3)o1`, the B-score result is “inactive”.
With `CN1CC(=O)N=C1N` the entry was “inactive”; with `COc1ccccc1C(=O)NCc1nnc(SC(C)C(=O)Nc2nccs2)n1C` (stereo not given), “inactive”.
To `O=c1oc2ccccc2cc1-c1csc(Nc2ccc(O)cc2)n1` belongs “inactive”; to `O=C(Nc1cccc(Cl)c1)Nc1ccccc1NS(=O)(=O)c1cccs1`, -7.87 (active).
As for `COc1ccc(C(CCN(Cc2ccc(OC)c(OC)c2)C(=O)CCl)c2ccccc2)cc1` (stereo not given), the B-score was -11 (active).
To `c1ccc(C2c3[nH]c4ccccc4c3CCN2Cc2cccn2-c2cccnc2)nc1` (stereo not given) belongs “inactive”; to `CC(C)C(c1nnnn1CCc1ccccc1)N1CCN(C(=O)c2ccco2)CC1` (stereo not given), “inactive”.
With `CCOC(=O)Cc1csc(SCC(=O)NC(C)C23CC4CC(CC(C4)C2)C3)n1` (stereo not given) the entry was “inactive”; with `COc1cc(C(=O)NCC(=O)N2CC=C(c3ccccc3)CC2)cc(OC)c1OC`, “inactive”; with `Cc1onc(-c2ccc(Cl)cc2)c1-c1ccnn1S(=O)(=O)c1ccc(Cl)cc1`, -12.4 (active).
With `O=S(=O)(Cc1nnnn1-c1ccc(Br)cc1)c1ccc(F)cc1` the entry was “inactive”; with `CCc1noc(C)c1C(=O)Nc1nc(-c2ccccc2)cs1`, “inactive”.
In the case of `CCCCc1cc(=O)oc2c(C)c(OCC(=O)N3CCC(C(N)=O)CC3)ccc12`, the B-score result is “inactive”.
To `COc1cc(C(=O)Nc2oc(-c3ccccc3)c(-c3ccccc3)c2C#N)cc(OC)c1OC` belongs -6.66 (active); to `FC(F)(F)c1cc(-c2cccs2)nc(NCc2ccco2)n1`, “inactive”.
With `Cc1cc(C)n2nc(CNS(=O)(=O)c3c(F)c(F)c(F)c(F)c3F)nc2n1` the entry was “inactive”.
Consider `CCOC(=O)Cc1cc(=O)[nH]c(/N=C(\N)Nc2ccc(OC)cc2)n1`, for which the B-score result was “inactive”.
With `COc1ccc(C(C)=O)cc1COc1ccc(Cl)c(C)c1` the figure was -10.5 (active); with `CNc1ccc([N+](=O)[O-])cc1C(=O)O`, “inactive”.
With `CS(=O)(=O)n1nc(-c2ccccc2)nc1NCc1ccco1` the entry was “inactive”; with `COc1ccc(C(=O)N2CCc3cc(OC)c(OC)cc3C2c2cccc([N+](=O)[O-])c2)cc1` (stereo not given), -15.3 (active).
With `COc1ccccc1NC(=O)CSc1nc2sc3c(c2c(=O)n1-c1ccccc1)CCN(C)C3` the entry was “inactive”.
Regarding `COc1ccc(C2CC(c3cccs3)=NN2C(=O)CSc2nnc(N)s2)cc1OC` (stereo not given), the B-score entry is “inactive”.
With `Cc1ccc(OCCNC(=O)CN2C(=O)NC3(CCCC3)C2=O)cc1` the entry was “inactive”.
To `CCc1ccc(NC(=O)NC(C)c2ccc3c(c2)OCO3)cc1` (stereo not given) belongs “inactive”.
With `CCCCN(C(=O)COc1ccc(NC(C)=O)cc1)C1CCS(=O)(=O)C1` (stereo not given) the entry was “inactive”; with `CC(=O)c1ccccc1OCc1ccc(C(=O)c2ccccc2)cc1`, -6.64 (active).
For `c1ccc(C2CNCc3c2ccc2ccccc32)cc1` (stereo not given), the B-score result was “inactive”.
To `COc1cc(C)nc(N2CCCC(C(=O)NCC(C)C)C2)n1` (stereo not given) belongs “inactive”; to `CCOc1ccc(CN(Cc2ccco2)S(=O)(=O)c2ccc(-n3cnnn3)c(OC)c2)cc1`, “inactive”.
With `C=CCOc1ccc(C(=O)Nc2ccccc2C(=O)N2CCCC2)cc1` the entry was “inactive”; with `CCSC1=NCCN1C(=O)c1ccc(S(=O)(=O)N(CC)CC)cc1`, “inactive”.
With `CC(C)Cn1c(N)c(C(=O)COC(=O)CN2C(=O)C3CC=CCC3C2=O)c(=O)n(C)c1=O` (stereo not given) the entry was “inactive”; with `Cc1onc(-c2ccccc2Cl)c1C(=O)OCc1nnc(-c2ccccc2)o1`, “inactive”.
As to `O=C(O)c1ccccc1C(=O)Nc1ccccc1[N+](=O)[O-]`, the B-score entry was “inactive”.
Consider `Cc1c(C(=O)NCC2CCCO2)sc2nc(-c3ccccc3)cn12` (stereo not given), for which the B-score result was “inactive”.
To `O=C(Nc1cc(C(F)(F)F)ccc1Cl)C(=O)N1CCCCC1` belongs “inactive”.
For `CCc1ccccc1NC(=O)/C(=C/c1ccccc1)c1ccccc1`, the B-score was -8.86 (active).
Consider `COc1ccc(C(=O)Nc2ccccc2C(=O)N/N=C/c2ccc(O)c(OC)c2)cc1`, for which the B-score was -10.2 (active).
As to `O=C(c1cc(Cl)cc(Cl)c1)N1CCC(=O)N(C(COCc2ccccc2)Cc2ccccc2)CC1` (stereo not given), the B-score result was “inactive”.
To `O=C(NNS(=O)(=O)c1ccc(F)cc1)c1ccc([N+](=O)[O-])cc1Cl` belongs “inactive”; to `CCCCn1ccnc1C(=O)c1cccc(S(=O)(=O)N2c3ccccc3CC2C)c1` (stereo not given), -11.8 (active); to `COC(=O)Nc1ncc(CN2CCCCC2)s1`, “inactive”.
With `CCOc1ccc(C2c3[nH]c4ccccc4c3CCN2Cc2cn(CC)nc2C)cc1` (stereo not given) the entry was “inactive”.
With `N#C/C=C/N1CCN(Cc2ccc3c(c2)OCO3)CC1` the entry was “inactive”; with `O=C(N/C(=C\c1ccc([N+](=O)[O-])cc1)C(=O)N1CCCCC1)c1ccco1`, “inactive”.
For `COc1ccc2[nH]c(C)c(CCN(Cc3cccs3)C(=S)Nc3ccccc3OC)c2c1`, the B-score result was “inactive”.
As for `CCNC(=S)N(CCc1c(C)[nH]c2ccc(C)cc12)Cc1ccco1`, the B-score entry was “inactive”.
With `Cc1[nH]nc(SCC(=O)NCC(C)C)c1[N+](=O)[O-]` the entry was “inactive”; with `COc1cc(C(=O)NCc2cc3cc(Cl)ccc3n2C)cc(OC)c1OC`, “inactive”.
Regarding `O=C(Cn1nc([N+](=O)[O-])nc1Br)NC1CCCCC1`, the B-score entry was “inactive”.
With `CN1C(C(=O)NCc2ccco2)CC2Cn3c(nc4ccccc43)C21` (stereo not given) the entry was “inactive”; with `O=C(CN1CCN(Cc2ccccc2)CC1)Nc1ccc(F)c(F)c1`, “inactive”; with `CCOC(=O)[C@@H]1[C@H]2COc3ccc(Br)cc3[C@H]2N2C(=O)N(c3ccc(Cl)cc3)C(=O)[C@@]12C`, -10.9 (active).
For the compound `CCC(c1nnnn1Cc1ccco1)N(CCc1ccccc1)Cc1cc2cccc(C)c2[nH]c1=O` (stereo not given), the B-score was -8.62 (active).
With `O=C(CC(NC(=O)c1ccccc1)c1ccccc1)Nc1ccc(F)c(F)c1` (stereo not given) the figure was -10 (active); with `CC(C)CN(C(=O)COC(=O)c1ccc2ccccc2c1)c1c(N)n(Cc2ccccc2)c(=O)[nH]c1=O`, “inactive”.
To `O=C(Cc1cccs1)N(CC1CCCO1)C1(C(=O)NC2CCCCC2)CCCCC1` (stereo not given) belongs “inactive”; to `CCOc1ccc(NC(=O)N(CC(C)C)CC(C)C)cc1`, “inactive”.
With `O=C1CCN(CCCc2ccccc2)CCN1CCO` the entry was “inactive”.
Consider `CC1CCCN(C(C(=O)Nc2ccc(C(C)C)cc2)c2ccc3c(c2)OCO3)C1` (stereo not given), for which the B-score was -7.66 (active).
With `CCOc1ncccc1C(=O)NNC(=O)c1cccc(S(=O)(=O)Nc2ccccc2OC)c1` the entry was “inactive”; with `Cc1ccc(C(=O)Nc2ccc(C)c(S(=O)(=O)N(C)C)c2)s1`, “inactive”.

For the origin of these results see PubChem BioAssay AID488922 (Johns Hopkins Ion Channel Center, 2010).
